Assay outcomes (PubChem BioAssay)
KCNK9 block – human KCNK9 channel inhibition. HEK293 KCNK9, FluxOR thallium flux fluorescence; stronger effect = lower value. B-score at 10 µM. 310,000 tested, 1.2% active;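 active = ratio B-score over 3 SD below the library mean, with starting fluorescence within 5 SD of its mean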;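 note: negative B-score means less thallium flux so channel inhibition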
KCNK3 block – human KCNK3 channel inhibition, primary screen | 340,000 tested, 0.84% active | CHO-KCNK3 thallium flux, FluxOR fluorescence; stronger effect = lower value | AID 602410 | O14649 | B-score at 10 µM;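 active = B-score under library mean minus 4 SD, starting fluorescence ratio at most library mean plus 5 SD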;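 note: more negative B-score means stronger inhibition of thallium flux through KCNK3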
Target sequence (O14649 whole entry, looked up): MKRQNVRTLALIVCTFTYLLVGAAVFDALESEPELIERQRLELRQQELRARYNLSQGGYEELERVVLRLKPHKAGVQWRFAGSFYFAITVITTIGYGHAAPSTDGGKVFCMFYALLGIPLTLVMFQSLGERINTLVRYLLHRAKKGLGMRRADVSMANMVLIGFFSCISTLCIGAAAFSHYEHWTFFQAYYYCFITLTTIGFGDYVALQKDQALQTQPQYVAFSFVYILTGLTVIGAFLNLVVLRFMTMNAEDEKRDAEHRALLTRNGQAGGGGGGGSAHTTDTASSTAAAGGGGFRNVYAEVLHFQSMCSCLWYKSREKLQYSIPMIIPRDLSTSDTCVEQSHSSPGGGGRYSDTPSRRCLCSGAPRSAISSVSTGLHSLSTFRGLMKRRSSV
ANO1 block – blocks the mouse calcium-activated chloride channel TMEM16A | AID 588511 | HEK293 TMEM16A/YFP iodide influx fluorescence, ionomycin | 310,000 tested, 1.2% active | normalized B-score (activity score, 25-100; higher = stronger inhibition) at 10 µM | Q8BHY3;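 active = ratio plate-corrected score three or more library SD toward inhibition, starting fluorescence score within five deviations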;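 note: score derived from kinetic fluorescence span divided by baseline fluorescence per well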
Kir21 inh – blocks the mouse Kir2.1 inward-rectifier potassium channel. HEK293-Kir2.1, FluxOR thallium flux fluorescence; stronger effect = lower value. B-score at 10 µM. 310,000 tested, 0.85% active. AID 1672;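 active = fluorescence ratio B-score at or below minus 3 SD of library scores, with starting-brightness B-score within 2 SD, cut at about -4.2 in these data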;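 note: channel flux triggered by added potassium and thallium sulfate stimulus; B-score of peak minus minimum fluorescence over baseline after thallium stimulus; more negative B-score means stronger Kir2.1 block with less thallium influx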
TMEM16A act – activates or potentiates the mouse TMEM16A chloride channel. HEK293 TMEM16A/YFP-H148Q/I152L, iodide quench fluorescence; stronger effect = lower value. B-score at 10 µM. 340,000 tested, 0.3% active;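 active = fluorescence-ratio B-score plate-corrected deviation score at least 3 library SD below zero, with starting fluorescence score within 5 deviations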;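 note: channel opened by trigger with iodide after compound preincubation; score built on the fluorescence ratio of max minus min over baseline; more negative score means more quench and so TMEM16A activation or potentiation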
KCNK9 inh conf – confirmation of human KCNK9 potassium channel inhibitors | shares compounds with KCNK9 block | HEK293 KCNK9 cells, FluxOR thallium flux fluorescence | inhibition, % at 10 µM | 4,900 tested, 43% active | AID 492992;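 active = thallium signal inhibited by more than 5 SD of the compound-free buffer control wells, on both duplicate plates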;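 note: 0% = assay buffer control wells without compound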
Kir2-1 spec – selectivity of KCNK9 modulators against mouse Kir2.1 | Kir2.1 cells, FluxOR thallium flux fluorescence | shares compounds with KCNK9 block | 4,900 tested, 4% active | inhibition, % at 10 µM;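 active = thallium signal drop more than 5 SD beyond the mean of the no-compound control wells, seen in both duplicate plates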;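 note: signal is fluorescence rise after thallium addition divided by baseline fluorescence; plate controls were assay buffer only for no effect and full block by chlorpromazine control for full effect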
HEK293 Tl ctr – non-induced cell nonspecific activity of KCNK9 modulators; shares compounds with KCNK9 block; non-induced KCNK9-HEK293, FluxOR thallium flux; inhibition, % at 10 µM; 4,900 tested, 40% active;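 active = thallium signal drop beyond 5 SD of the untreated control mean, on both duplicate plates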;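 note: plate controls were buffer only IC0 wells for no effect and SID17386958 at its maximal inhibitory level for full effect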
KCNK3 inh conf – confirmation of human KCNK3 two-pore domain potassium channel inhibitors. 2,400 tested, 99% active. CHO-KCNK3 thallium flux, FluxOR fluorescence; 0% buffer, 100% carvedilol maximal block. AID 651638. ratio percent of control, % at 10 µM. shares compounds with KCNK3 block;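 active = ratio percent of control, averaged over triplicates, above buffer control mean plus 5 SD, cut at about 64% in these data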;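 note: ratio is the fluorescence rise from min to max over baseline after thallium stimulus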
KCNK3 noninduced – KCNK3 inhibitor counter-screen hit in non-induced cells | shares compounds with KCNK3 block | non-induced KCNK3 parental cells, FluxOR thallium flux; stronger effect = lower value | thallium flux ratio (lower = more inhibition) at 10 µM | 2,400 tested, 40% active | AID 651747;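 active = thallium flux ratio, averaged over three wells, more than 5 SD below the buffer control mean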;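 note: host cells are CHO cells without KCNK3 induction; ratio is peak minus trough fluorescence over baseline then normalized to buffer controls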
An asterisk follows results filed as active; i = inactive; · = not tested or not shown. This is a sample that favours compounds with a hit; in the whole collection about 3.5% have one here.

SMILES	KCNK9 block	KCNK3 block	ANO1 block	Kir21 inh	TMEM16A act	KCNK9 inh conf	Kir2-1 spec	HEK293 Tl ctr	KCNK3 inh conf	KCNK3 noninduced
Cc1c(C(=O)NC(=S)N(Cc2ccccc2)c2ccccn2)cccc1[N+](=O)[O-]	·	i	·	·	i	·	·	·	·	·
C[C@@H](C(=O)Nc1ccc2ccccc2c1)[C@@H]1C[C@@]1(C)[C@@H](NC(=O)c1cnccn1)c1ccccc1	·	i	i	·	i	·	·	·	·	·
CN(/N=C/c1cc(Cl)cc(Cl)c1O)c1c(Cl)cccc1[N+](=O)[O-]	-13*	-11*	i	1.4	i	62%*	i	48%*	116*	0.15*
CCN(C(=O)COC(=O)c1ccc2ccccc2n1)c1c(N)n(Cc2ccccc2)c(=O)[nH]c1=O	·	i	·	·	i	·	·	·	·	·
COc1ccc(-c2ccc(SCC(=O)c3ccc(F)cc3)nn2)cc1OC	-15*	-9.8*	i	-0.66	i	64%*	i	i	118*	i
CC(NC(=O)c1cccs1)c1ccc(Br)cc1 (stereo not drawn)	i	i	i	1.1	i	·	·	·	·	·
CCN(CC)C(=O)c1cc([N+](=O)[O-])cc2c1-c1ccc([N+](=O)[O-])cc1C2=C(C#N)C#N	i	i	i	0.52	i	·	·	·	·	·
C/C=C/C=C/C(=O)[C@@H]1[C@@H]([C@]2(C)OC(=O)C(C)=C2O)[C@H]2/C(=C(O)/C=C/C=C/C)C(=O)[C@]1(C)C(=O)C2(C)O (stereo partly drawn)	i	i	i	0.69	i	·	·	·	·	·
CCC(c1nnnn1Cc1ccco1)N(CCc1ccccc1)Cc1cc2cc(C)ccc2[nH]c1=O (stereo not drawn)	i	i	i	-3.1	i	·	·	·	·	·
c1ccc(N2CCN(c3ncnc4scc(-c5cccs5)c34)CC2)cc1	-13*	-8.9*	i	-0.07	i	42%*	i	36%*	148*	0.11*
CC(C(=O)NC1C(=O)N2C(C(=O)O)=C(CSc3nnnn3C)CSC12)n1cc(Cl)cn1 (stereo not drawn)	i	i	i	-0.28	i	·	·	·	·	·
CC(C)(C)n1nnnc1C(c1ccccn1)N(Cc1ccccc1)Cc1ccc(Cl)cc1 (stereo not drawn)	-16*	-9.2*	i	0.96	-5.1*	60%*	i	46%*	100*	0.15*
O=c1ccc2ccc(OCCOc3cccc(Cl)c3)cc2o1	-9.5*	i	i	-1.3	i	32%*	i	42%*	100*	i
COn1c(SCc2cccc(Cl)c2)nc2ccccc2c1=O	-9.7*	-11*	i	-0.38	i	50%*	i	i	84*	i
CCCc1nc(SCC(=O)c2ccc(OC)cc2)c2ccccc2n1	-19*	-11*	i	-1.1	i	78%*	i	27%*	108*	0.16*
CCOC(=O)c1nnc(-c2ccccc2)nc1NCc1ccc(Cl)cc1	-10*	-9.7*	i	-0.27	i	38%*	i	43%*	97*	0.14*
CCOC(=O)c1cc(-c2ccccc2)sc1NC(=O)CSc1nnnn1C	-9.6*	-11*	i	-0.93	i	54%*	i	32%*	104*	i
COc1ccc(C(CNc2ccc(S(C)(=O)=O)cc2[N+](=O)[O-])N(C)C)cc1OC (stereo not drawn)	i	i	i	-1.1	i	·	·	·	·	·
COC(=O)c1c(C)c2c(C)cc3ccccn3c-2c1C(=O)OC	i	i	i	-0.24	i	·	·	·	·	·
O=S(=O)(c1cc(Cl)ccc1Cl)N1CCN(Cc2ccc3c(c2)OCO3)CC1	i	-9.7*	i	0.27	i	i	i	26%*	113*	0.16*
Cc1cc(NC(=O)c2cccc(COc3ccc(Br)cc3)c2)no1	-11*	-8.9*	i	0.94	i	i	i	i	65*	i
COc1cccc(/C=N/Nc2ncnc3scc(-c4ccccc4)c23)c1O	i	i	i	-0.58	i	i	i	i	·	·
Cc1ccc(C(=O)N2CCN(C3c4cccc5cccc(c45)C3NS(=O)(=O)c3ccccc3)CC2)cc1 (stereo not drawn)	i	i	i	-0.87	i	·	·	·	·	·
CC1(C)Oc2ccc3ccc(=O)oc3c2/C(=C/Nc2ccccc2)C1=O	-12*	-11*	i	0.06	i	56%*	i	i	110*	i
CCC1CN(S(=O)(=O)c2cc(-c3cc(C)no3)ccc2OC)c2cc(C)ccc2O1 (stereo not drawn)	-11*	-11*	i	-1.3	i	36%*	i	32%*	121*	0.15*
SMILES	KCNK9 block	KCNK3 block	ANO1 block	Kir21 inh	TMEM16A act	KCNK9 inh conf	Kir2-1 spec	HEK293 Tl ctr	KCNK3 inh conf	KCNK3 noninduced
Cn1cc(/C=N/n2cnc3scc(-c4ccccc4)c3c2=O)c2ccccc21	i	i	i	-2.5	i	i	i	i	·	·
O=c1[nH][nH]c(=O)c2c1[nH]c(=S)n2Cc1ccccc1	·	i	·	·	i	·	·	·	·	·
O=C(COC(=O)c1c2c(nc3ccccc13)CCCC2)c1cccs1	-10*	-12*	i	0.61	i	54%*	i	i	138*	0.12*
COc1c(C)cc(C(=O)C2CCCN(C(=O)c3ccc4[nH]ccc4c3)C2)cc1C (stereo not drawn)	i	i	i	0.69	i	i	i	i	·	·
Cc1ccc(NC(=O)c2cccc3c2C(=O)N(C2CCCCC2)C3)cc1	-9.6*	-9.4*	i	0.99	i	32%*	i	26%*	117*	i
O=C(/C=C/Nc1ccccc1C(F)(F)F)c1ccco1	-8.8*	-9.1*	i	0.52	i	i	i	i	90*	i
O=C(N/N=C/c1cccnc1)c1ccccc1OCc1ccc(Br)cc1	-11*	-11*	i	-1.9	i	30%*	i	i	115*	0.16*
COc1ccc(C)cc1NC(=O)c1cccc(C(=O)Nc2cc(C)ccc2OC)n1	-16*	i	i	0.28	i	61%*	i	32%*	107*	i
